This passage reports outcome and AC50 results from PubChem BioAssay (EPA / NIEHS).

Experiment [1] has as its target human Peroxisome Proliferator-activated Receptor delta (PPARd), PPARD (gene 5467) (UniProt Q03181). The experiment is described as follows: ATG_PPARd_TRANS: Attagene TRANS-FACTORIAL HepG2 Assay for human Peroxisome Proliferator-activated Receptor delta (PPARd) (AID 2283002). In outline:
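Multiplexed trans-activation format: HepG2 liver cells expressing exogenous NR-Gal4 chimeras and GAL4-UAS reporters were exposed for 24 h. Reporter mRNA was detected by RT-PCR with capillary electrophoresis fluorescence; activity fitted as gain of signal relative to DMSO.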

In experiment [2] the target is Peroxisome proliferator-activated receptor gamma (Homo sapiens) (UniProt P37231). The experiment in a line: ATG_PPARg_TRANS: Attagene TRANS-FACTORIAL HepG2 Assay for human Peroxisome Proliferator-activated Receptor-gamma (PPARg) (AID 2283007). In a few lines: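 Chimeric NR-Gal4 transactivation is measured in transiently transfected HepG2 cells by reporter mRNA induction at 24 h. Detection uses RT-PCR with fluorescent labelling and capillary electrophoresis; DMSO defines baseline.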

Experiment [3] concerns the target Nuclear receptor subfamily 1 group I member 2 (Homo sapiens) (UniProt O75469). The experiment in a line: ATG_PXR_TRANS: Attagene TRANS-FACTORIAL HepG2 Assay for human Pregnane X Receptor (PXR) (AID 2283008). In outline:
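HepG2 cells transiently transfected with GAL4-UAS reporter units and PXR-Gal4 chimera, exposed 24 h. Reporter mRNA quantified by RT-PCR, fluorescent labelling, HpaI digestion and capillary electrophoresis; gain of signal vs DMSO.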

In experiment [4] the target is Retinoic acid receptor alpha (Homo sapiens) (UniProt P10276). The experiment in a line: ATG_RARa_TRANS: Attagene TRANS-FACTORIAL HepG2 Assay for human Retinoic Acid Receptor alpha (RARa) (AID 2283005). In outline: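 HepG2 cells transiently transfected with multiple reporter units expressing chimeric RARα-GAL4 fusion, with GAL4-UAS-driven reporters. After 24 h compound exposure, reporter mRNA induction quantified by RT-PCR and capillary electrophoresis with fluorescent labeling; gain-of-signal fitted relative to DMSO control.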

Experiment [5] concerns the target human RAR-related Orphan Receptor beta (RORb), RORB (gene 6096) (UniProt Q92753). The experiment is described as follows: ATG_RORb_TRANS: Attagene TRANS-FACTORIAL HepG2 Assay for human RAR-related Orphan Receptor beta (RORb) (AID 2283010). In outline: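 Readout is reporter-gene mRNA induction, detected as fluorescence after RT-PCR and capillary electrophoresis, fitted for gain of signal against DMSO controls. Transiently transfected HepG2 liver cells carrying GAL4-UAS reporter constructs were treated for 24 hours.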

The target of experiment [6] is human RAR-related Orphan Receptor gamma (RORg), RORC (gene 6097) (UniProt P51449). The experiment is described as follows: ATG_RORg_TRANS: Attagene TRANS-FACTORIAL HepG2 Assay for human RAR-related Orphan Receptor gamma (RORg) (AID 2283011). In outline: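 Reporter transcripts from a transfected RORg-GAL4 chimera in HepG2 cells were quantified 24 h after dosing by RT-PCR, 6-FAM labelling, HpaI digestion and capillary electrophoresis; increases over DMSO baseline were fitted.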

The target in experiment [7] is human Retinoic Acid Receptor gamma (RARg), RARG (gene 5916) (UniProt P13631). The experiment is described as follows: ATG_RARg_TRANS: Attagene TRANS-FACTORIAL HepG2 Assay for human Retinoic Acid Receptor gamma (RARg) (AID 2283009). In outline:
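Transient transfection of HepG2 with multi-reporter constructs, then 24 h chemical treatment. Total RNA isolated, reverse-transcribed, PCR-amplified, fluorescently labelled and resolved by capillary electrophoresis; activity scored as mRNA induction versus DMSO.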

Experiment [8] addresses Retinoic acid receptor RXR-alpha (Homo sapiens) (UniProt P19793). The experiment in a line: ATG_RXRa_TRANS: Attagene TRANS-FACTORIAL HepG2 Assay for human Retinoid X Receptor alpha (RXRa) (AID 2283012). In outline:
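Transient transfection of human HepG2 with multiple GAL4-UAS reporter constructs; 24 h compound exposure; total RNA isolated, reverse-transcribed, PCR-amplified, 6-FAM labelled, HpaI-cut, resolved by capillary electrophoresis. Positive-direction fit versus DMSO.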

For experiment [9], the target named is human Retinoic Acid Receptor beta (RARb), RARB (gene 5915) (UniProt P10826). The experiment is described as follows: ATG_RARb_TRANS: Attagene TRANS-FACTORIAL HepG2 Assay for human Retinoic Acid Receptor beta (AID 2283004). In a few lines:
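Induction of reporter mRNA from a chimeric RARb-Gal4 construct was measured by RT-PCR, FAM labelling, HpaI digestion and capillary electrophoresis. Measurements followed 24 h compound treatment of transiently transfected human HepG2 liver cells, with DMSO as baseline.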

Structures are written as SMILES. Records with an inconclusive call do not appear. Calls of active or inactive are those of the source. How the source made its calls: active means hit-call score of the fitted dose curve at least 0.9, where 1 is the maximum; inconclusive means response in the unintended direction; inactive means score below 0.9.

Sequence of human RAR-related Orphan Receptor gamma (RORg), RORC (gene 6097) (P51449 whole entry, looked up, the tested form may be a part): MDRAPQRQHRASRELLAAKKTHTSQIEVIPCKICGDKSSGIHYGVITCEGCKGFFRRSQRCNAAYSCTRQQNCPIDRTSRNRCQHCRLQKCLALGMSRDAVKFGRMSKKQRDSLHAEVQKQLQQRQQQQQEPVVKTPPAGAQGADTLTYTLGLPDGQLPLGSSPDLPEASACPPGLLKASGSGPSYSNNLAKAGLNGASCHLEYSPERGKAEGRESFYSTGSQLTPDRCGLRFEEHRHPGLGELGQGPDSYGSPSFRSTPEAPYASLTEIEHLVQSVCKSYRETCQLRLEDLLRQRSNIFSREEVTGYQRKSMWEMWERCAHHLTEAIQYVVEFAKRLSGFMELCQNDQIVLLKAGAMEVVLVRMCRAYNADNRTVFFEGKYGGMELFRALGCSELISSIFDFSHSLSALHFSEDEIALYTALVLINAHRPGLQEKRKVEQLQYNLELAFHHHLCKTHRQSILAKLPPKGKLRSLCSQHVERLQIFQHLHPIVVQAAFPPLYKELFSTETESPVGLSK
Sequence of human Peroxisome Proliferator-activated Receptor delta (PPARd), PPARD (gene 5467) (Q03181 whole entry, looked up, the tested form may be a part): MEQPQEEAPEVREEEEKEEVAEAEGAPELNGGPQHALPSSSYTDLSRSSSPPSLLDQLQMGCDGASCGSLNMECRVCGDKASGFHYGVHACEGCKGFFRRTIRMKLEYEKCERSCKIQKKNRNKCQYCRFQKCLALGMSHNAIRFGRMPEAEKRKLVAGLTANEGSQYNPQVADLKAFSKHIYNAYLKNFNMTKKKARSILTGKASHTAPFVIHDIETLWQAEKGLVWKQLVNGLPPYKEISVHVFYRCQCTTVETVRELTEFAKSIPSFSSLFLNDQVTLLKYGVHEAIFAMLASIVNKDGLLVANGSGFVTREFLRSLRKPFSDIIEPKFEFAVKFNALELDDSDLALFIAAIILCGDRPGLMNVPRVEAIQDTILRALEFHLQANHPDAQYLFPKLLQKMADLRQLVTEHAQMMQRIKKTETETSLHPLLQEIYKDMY
Sequence of Retinoic acid receptor alpha (Homo sapiens) (P10276 whole entry, looked up, the tested form may be a part): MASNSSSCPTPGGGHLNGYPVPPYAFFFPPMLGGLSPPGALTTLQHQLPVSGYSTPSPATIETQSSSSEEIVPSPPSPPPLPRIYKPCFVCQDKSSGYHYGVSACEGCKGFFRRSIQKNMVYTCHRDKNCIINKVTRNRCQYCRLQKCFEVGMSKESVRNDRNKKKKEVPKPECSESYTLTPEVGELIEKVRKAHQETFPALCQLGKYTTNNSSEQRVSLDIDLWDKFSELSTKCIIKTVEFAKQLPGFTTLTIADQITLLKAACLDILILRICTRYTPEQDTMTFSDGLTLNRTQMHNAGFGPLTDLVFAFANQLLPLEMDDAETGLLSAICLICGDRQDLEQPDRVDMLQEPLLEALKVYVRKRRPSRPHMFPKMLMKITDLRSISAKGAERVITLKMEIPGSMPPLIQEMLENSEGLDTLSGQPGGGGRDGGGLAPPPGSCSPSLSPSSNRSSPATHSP
Sequence of human RAR-related Orphan Receptor beta (RORb), RORB (gene 6096) (Q92753 whole entry, looked up, the tested form may be a part): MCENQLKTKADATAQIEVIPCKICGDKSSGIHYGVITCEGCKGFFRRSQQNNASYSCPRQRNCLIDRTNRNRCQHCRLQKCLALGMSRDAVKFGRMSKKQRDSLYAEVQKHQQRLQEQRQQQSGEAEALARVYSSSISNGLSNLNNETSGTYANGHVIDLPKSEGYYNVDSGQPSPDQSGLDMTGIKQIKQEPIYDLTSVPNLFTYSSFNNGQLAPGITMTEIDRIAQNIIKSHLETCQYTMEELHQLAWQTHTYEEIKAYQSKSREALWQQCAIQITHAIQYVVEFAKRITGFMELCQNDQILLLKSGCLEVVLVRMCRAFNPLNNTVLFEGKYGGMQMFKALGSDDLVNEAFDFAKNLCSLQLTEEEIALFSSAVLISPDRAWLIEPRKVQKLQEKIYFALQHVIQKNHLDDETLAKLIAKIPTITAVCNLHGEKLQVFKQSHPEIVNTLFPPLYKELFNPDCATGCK
Sequence of Peroxisome proliferator-activated receptor gamma (Homo sapiens) (P37231 whole entry, looked up, the tested form may be a part): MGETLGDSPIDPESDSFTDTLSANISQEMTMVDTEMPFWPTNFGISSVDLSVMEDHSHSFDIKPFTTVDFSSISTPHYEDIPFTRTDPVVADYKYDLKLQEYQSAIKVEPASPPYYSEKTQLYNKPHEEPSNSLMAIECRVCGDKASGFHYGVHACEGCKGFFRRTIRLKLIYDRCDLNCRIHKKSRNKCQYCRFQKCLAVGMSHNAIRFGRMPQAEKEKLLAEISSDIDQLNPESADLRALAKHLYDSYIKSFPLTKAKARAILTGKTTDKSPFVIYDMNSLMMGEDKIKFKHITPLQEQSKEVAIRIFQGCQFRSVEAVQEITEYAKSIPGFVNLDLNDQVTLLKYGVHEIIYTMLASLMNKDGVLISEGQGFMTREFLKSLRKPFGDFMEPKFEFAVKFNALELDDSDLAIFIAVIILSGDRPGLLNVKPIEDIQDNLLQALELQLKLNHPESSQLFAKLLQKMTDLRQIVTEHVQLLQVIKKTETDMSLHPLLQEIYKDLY
Sequence of Nuclear receptor subfamily 1 group I member 2 (Homo sapiens) (O75469 whole entry, looked up, the tested form may be a part): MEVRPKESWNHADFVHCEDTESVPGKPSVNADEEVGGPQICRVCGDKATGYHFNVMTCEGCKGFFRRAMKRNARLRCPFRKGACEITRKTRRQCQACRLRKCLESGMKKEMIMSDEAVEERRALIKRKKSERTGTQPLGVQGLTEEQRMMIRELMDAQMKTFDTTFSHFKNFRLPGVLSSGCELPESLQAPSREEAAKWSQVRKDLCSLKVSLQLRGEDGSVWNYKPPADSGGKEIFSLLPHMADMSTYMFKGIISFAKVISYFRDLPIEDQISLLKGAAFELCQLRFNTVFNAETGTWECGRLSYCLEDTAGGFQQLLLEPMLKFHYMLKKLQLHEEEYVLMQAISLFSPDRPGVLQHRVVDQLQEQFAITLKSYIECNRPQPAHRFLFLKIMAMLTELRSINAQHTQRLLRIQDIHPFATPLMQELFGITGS
Sequence of human Retinoic Acid Receptor gamma (RARg), RARG (gene 5916) (P13631 whole entry, looked up): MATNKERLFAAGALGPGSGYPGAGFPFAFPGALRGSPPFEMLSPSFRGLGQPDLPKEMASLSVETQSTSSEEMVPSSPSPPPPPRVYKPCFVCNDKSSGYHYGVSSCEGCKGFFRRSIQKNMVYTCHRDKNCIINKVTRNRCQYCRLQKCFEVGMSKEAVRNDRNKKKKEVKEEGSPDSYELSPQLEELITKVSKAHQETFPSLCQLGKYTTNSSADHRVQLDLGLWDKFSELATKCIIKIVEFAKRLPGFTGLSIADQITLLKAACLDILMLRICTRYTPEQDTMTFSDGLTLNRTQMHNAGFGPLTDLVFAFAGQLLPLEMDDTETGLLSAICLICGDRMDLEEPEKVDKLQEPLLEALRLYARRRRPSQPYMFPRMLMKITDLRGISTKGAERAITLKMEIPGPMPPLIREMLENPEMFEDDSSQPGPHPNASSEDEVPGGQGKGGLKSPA
Sequence of Retinoic acid receptor RXR-alpha (Homo sapiens) (P19793 whole entry, looked up, the tested form may be a part): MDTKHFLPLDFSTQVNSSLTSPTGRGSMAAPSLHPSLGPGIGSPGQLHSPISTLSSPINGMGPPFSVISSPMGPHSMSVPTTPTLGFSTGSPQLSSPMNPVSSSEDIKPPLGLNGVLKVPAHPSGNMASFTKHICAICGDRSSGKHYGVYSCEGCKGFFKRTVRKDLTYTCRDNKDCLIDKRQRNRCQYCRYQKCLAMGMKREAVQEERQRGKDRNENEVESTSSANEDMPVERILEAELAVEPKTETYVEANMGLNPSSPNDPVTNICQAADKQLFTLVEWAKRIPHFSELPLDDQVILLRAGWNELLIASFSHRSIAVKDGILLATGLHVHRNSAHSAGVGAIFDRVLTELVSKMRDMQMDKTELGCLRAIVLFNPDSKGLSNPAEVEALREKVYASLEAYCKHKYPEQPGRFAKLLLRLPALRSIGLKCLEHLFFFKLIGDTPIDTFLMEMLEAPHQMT
Sequence of human Retinoic Acid Receptor beta (RARb), RARB (gene 5915) (P10826 whole entry, looked up, the tested form may be a part): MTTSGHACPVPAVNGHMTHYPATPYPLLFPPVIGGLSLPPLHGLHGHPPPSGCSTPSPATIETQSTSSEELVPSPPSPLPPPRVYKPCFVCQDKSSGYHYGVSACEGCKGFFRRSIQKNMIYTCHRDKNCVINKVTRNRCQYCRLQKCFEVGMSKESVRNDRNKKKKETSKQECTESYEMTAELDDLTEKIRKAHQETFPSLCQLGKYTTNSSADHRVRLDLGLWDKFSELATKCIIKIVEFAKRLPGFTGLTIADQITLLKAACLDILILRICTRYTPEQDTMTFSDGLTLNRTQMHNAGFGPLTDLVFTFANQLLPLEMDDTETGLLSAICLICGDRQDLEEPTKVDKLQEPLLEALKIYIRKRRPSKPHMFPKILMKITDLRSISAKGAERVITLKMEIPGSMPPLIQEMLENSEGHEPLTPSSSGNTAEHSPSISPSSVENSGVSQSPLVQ

As for `O=C(O)CC(C(=O)O)C(CC(=O)O)C(=O)O` (configuration not stated), the compound was called inactive in [1], in experiment [2] and in experiment [3].

Turning to `c1cc(C(c2ccc(OCC3CO3)cc2)C(c2ccc(OCC3CO3)cc2)c2ccc(OCC3CO3)cc2)ccc1OCC1CO1` (configuration not stated), the compound was called inactive in [1], in [4], in experiment [2] and in experiment [3].

Take `O=S(=O)(O)c1cc(S(=O)(=O)O)c2ccc3c(S(=O)(=O)O)cc(S(=O)(=O)O)c4ccc1c2c43`: the result in experiment [1], in [4], in experiment [5] and in experiment [6] was inactive.

For `O=C(C(Cl)Cl)N1CCOC12CCCCC2`, the call in experiment [1], in [2], in experiment [3], in experiment [7] and in experiment [8] was inactive.

For the compound `COc1cc(C)ccc1C(C)C`, the compound was called inactive in experiment [1], in [4] and in [3].

Regarding `CC(=O)OC1C2(C)CCC(C2)C1(C)C` (configuration not stated), the outcome in [1], in [2] and in experiment [3] was inactive.

For the compound `C=CC(=O)OCCOC1C2CCC1C1CC=CC12` (configuration not stated), the outcome in experiment [1], in [2] and in [3] was inactive.

`COC(=O)c1c(C)cc(O)c(C)c1O`: the call in [1], in [2], in experiment [3], in [7] and in experiment [8] was inactive.

`CC(C)(C)C(=O)CCc1ccc(Cl)cc1`: the compound was classed as inactive in experiment [1], in experiment [2], in experiment [3], in experiment [7], in [6] and in [8].

As usually defined, the AC50 is the concentration giving half of the maximal activity seen. On to `Nc1ccc(Oc2ccc(N)c(N)c2)cc1`, for which the compound was classed as inactive in experiment [1], in [3], in [7] and in experiment [8]. Further, the AC50 in experiment [2] is 60.1 µM (active).

On to `Cc1cc(C)c(C)cc1C`, for which the call in [1] and in experiment [2] was inactive.

With `CCN(CCO)c1cccc(C)c1`, the compound was called inactive in [1], in experiment [2], in [7] and in experiment [8]. Also, the AC50 in experiment [3] was 27 µM (active).

As for `O=c1c2ccccc2nnn1CCl`, the compound was classed as inactive in [1], in experiment [4] and in [2]. Also, the concentration at half-maximal activity (AC50) in experiment [3] is 5.33 µM (active).

With `CNC(=S)NN`, the outcome in experiment [1], in experiment [9], in experiment [5], in experiment [6] and in experiment [8] was inactive.

In the case of `O=C(c1ccccc1)c1ccc(O)c(O)c1O`, the result in experiment [1], in experiment [4], in [5] and in experiment [8] was inactive. For the same compound, the AC50 in [2] was 47 µM (active); in [3], 24 µM (active).

Turning to `CCN(CCC#N)c1ccc(N=Nc2c(Cl)cc([N+](=O)[O-])cc2Cl)cc1`, the result in experiment [1], in [7] and in experiment [8] was inactive. Besides, the AC50 is 16.3 µM (active) in experiment [2] and 1.05 µM (active) in [3].

Regarding `COC(=O)c1sccc1S(N)(=O)=O`, the outcome in [1], in experiment [4], in [2], in [3], in experiment [7] and in [5] was inactive. Further, in experiment [6], the outcome was inactive.

`OC1CCCC1`: the compound was classed as inactive in experiment [1], in experiment [4], in [5] and in experiment [6].

As for `CC(C)=CCCC(C)C=O` (configuration not stated), the compound was classed as inactive in experiment [1] and in [2]. For the same compound, the AC50 in [3] was 7.95 µM (active).

On to `Cc1ccc2c(c1)C(=O)c1ccccc1C2=O`, for which the compound was classed as inactive in [1], in [7] and in experiment [8]. The results for the AC50 in experiment [2] and in experiment [3] were 15.1 µM (active) and 6.18 µM (active), respectively.

For `O=C1CCCCCCCCCCCCCCCO1`, the concentration at half-maximal activity (AC50) was 143 µM (active) in [1] and 100 µM (active) in experiment [2]. The outcome in experiment [4], in experiment [3], in experiment [5] and in experiment [8] was inactive.

For `CN(C)c1ccc(C(=N)c2ccc(N(C)C)cc2)cc1`, the compound was classed as inactive in experiment [1], in [3], in experiment [7], in [6] and in experiment [8]. Further, in experiment [2], the AC50 was 26.6 µM (active).

For `CC(C)CCCC(C)CC=O` (configuration not stated), the result in [1], in experiment [2], in experiment [3], in experiment [5] and in experiment [6] was inactive.

Consider `CC(=O)OCCC1CCCCC1`, for which the outcome in [1], in experiment [2] and in experiment [3] was inactive.

Regarding `O=C(Nc1cccc(C(F)(F)F)c1)c1cc(Br)cc(Br)c1O`, the compound was called inactive in [1], in experiment [7], in experiment [5] and in experiment [8]. For the same compound, the results for the AC50 in experiment [2] and in experiment [3] were 2.57 µM (active) and 1.07 µM (active), respectively.

As to `O=C(Nc1ccccc1)c1ccccc1O`, the outcome in experiment [1], in [4], in experiment [3], in [7] and in experiment [8] was inactive. Moreover, the AC50 in [2] is 55.9 µM (active).

On to `CCc1c(C(=O)O)c(=O)cnn1-c1ccc(Cl)cc1`, for which the outcome in experiment [1], in experiment [2] and in [3] was inactive.

`CC(=O)[C@@]1(O)CC[C@H]2[C@@H]3C[C@H](C)C4=CC(=O)C=C[C@]4(C)[C@@]3(F)[C@@H](O)C[C@@]21C`: the compound was called inactive in experiment [1], in experiment [4], in [3] and in [8].

`CCOC(=O)CC(C(C)=O)C(C)=O`: the compound was called inactive in [1], in experiment [4], in [3], in experiment [5] and in experiment [8].

Take `O=S(=O)(O)CC(O)CCl` (configuration not stated): the compound was classed as inactive in [1] and in experiment [3]. In addition, the AC50 in experiment [2] was 26.4 µM (active).

As to `Nc1ccc(N=Nc2ccccc2)c(N)n1`, the call in [1], in experiment [3], in experiment [7] and in [8] was inactive. Moreover, in [2], the AC50 is 59.4 µM (active).

As to `C=C1C2CCC(C2)C1(C)C` (configuration not stated), the compound was called inactive in experiment [1], in experiment [4] and in experiment [5]. Moreover, the AC50 in experiment [3] is 18.9 µM (active).

For the compound `CC(C)c1ccc(C=O)cc1`, the outcome in experiment [1], in experiment [2], in [3], in experiment [5] and in [6] was inactive.

As for `C1=Cc2ccccc2C1`, the call in experiment [1], in [5] and in [6] was inactive. The AC50 in experiment [2] is 67.4 µM (active); in [3], 6.06 µM (active).

`NC(=O)N=NC(N)=O`: the compound was called inactive in [1], in experiment [2], in experiment [3], in experiment [6] and in experiment [8].

`c1ccc(CNCc2ccccc2)cc1`: the compound was classed as inactive in experiment [1], in [2], in experiment [3] and in experiment [6].

Regarding `COC(=O)/C=C/C(C)=C\C=C\C(C)=C\C=C\C=C(C)\C=C\C=C(C)\C=C\C(=O)O`, the call in [1], in [3], in [5] and in [8] was inactive. In addition, the AC50 in experiment [2] is 27.9 µM (active).
